Where “and” joins values, the source holds several entries; their conditions need not be identical. Equal values may be shown once. Inconclusive results are not listed. Calls of active or inactive are those of the source.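 How the source made its calls, unless noted: active means normalized viability below 100% at a tested concentration; inactive means the rest.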
How the values were obtained:
[1] = P. berghei load reduction in hepatocytes – cell-based, HepG2, luciferase luminescence, HepG2 viability, primary screen (AID 624349; in the data active means parasite load remaining mostly below about 12%, no sharp cut-off; inactive means mostly above about 10%;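 further: 100% = mean of DMSO negative control wells on the same plate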); details: P. berghei liver stage in HepG2, luciferase luminescence, concentration not given here; parasite load remaining: stronger effect = lower value; viability: measured here: HepG2 viability without parasites
[2] = system: Aerobactin synthetase IucA (Klebsiella pneumoniae); assay: inhibition of K. pneumoniae IucA enzyme – biochemical, Tocris library, absorbance (AID 1345561; call rule not given here;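 further: 100% = enzyme without compound and 0% = no enzyme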); details: purified IucA enzyme assay, absorbance (OD) read-out; stronger effect = lower value;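 tested at 8 µM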
[3] = viability loss in pontine glioma line – cell-based, SU-DIPG-XVII, MIPE5.0, CellTiter-Glo, qHTS, dose response (AID 1347060; cut-off not given, nearly all actives have AC50 up to about 26 µM); details: CellTiter-Glo ATP luminescence
[4] = viability loss in pontine glioma line – cell-based, SU-DIPG-XIII, MIPE4.0, CellTiter-Glo, qHTS, dose response (AID 1347061; cut-off not given, nearly all actives have AC50 up to about 37 µM;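 further: cells exposed to compound for 48 hours before readout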); details: CellTiter-Glo ATP luminescence
[5] = viability loss in pontine glioma line – cell-based, JHH-DIPG-1, MIPE4.0, CellTiter-Glo, qHTS, dose response (AID 1347062; cut-off not given, nearly all actives have AC50 up to about 27 µM); details: JHH-DIPG-1 viability, CellTiter-Glo ATP luminescence
[6] = growth inhibition of DIPG cells – cell-based, MIPE4.0 library, CellTiter-Glo luminescence, qHTS (AID 1347066; cut-off not given, nearly all actives have AC50 up to about 30 µM;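 further: cells exposed to compound for 48 hours before readout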); details: SU-DIPG-VI viability, CellTiter-Glo ATP luminescence
[7] = JHH-DIPG-1 glioma cell viability, MIPE5.0 library, CellTiter-Glo luminescence, qHTS (AID 1347067; cut-off not given, nearly all actives have AC50 up to about 26 µM;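 further: cells exposed to compound for 48 hours before readout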); details: JHH-DIPG-1 glioma viability, CellTiter-Glo ATP luminescence
[8] = viability loss with induced miR-34 in A549 – imaging, A549 dox-inducible miR-34, nuclei and caspase counts, primary screen (AID 1347080;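 active means compounds whose cell count with miR-34 switched on is under 0.7 times the count with it off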); details: A549 miR-34 inducible, Hoechst nuclei count, 48 h
[9] = compounds altering HSF1 focus formation in cells – imaging, Selleck Cancer Library (AID 1347162; in the data active means plate-normalised HSF1 focus index below about 0.46); details: human cells, HSF1 nuclear foci imaging, at 10 µM; SSMD: measured here: HSF1 foci SSMD mean; cell count: measured here: cell number; plate-normalised HSF1 focus index: stronger effect = lower value
[10] = MELAS cybrid and Rieske KO viability enhancers – cell-based, MELAS cybrids, Rieske KO mouse fibroblasts, CellTiter-Glo, primary screen (AID 1508586;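 active means mean z-score across replicates of 1.96 or higher in either the MELAS or the Rieske mutant cell line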;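 further: z relative to plate mean and SD of compound and empty wells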); details: low glucose
[11] = drug combination growth inhibition, ovarian cancer – cell-based, oncology-focused library, rucaparib conditional, profiling panel (AID 1508598); details: patient-derived ovarian cancer cells, CellTiter-Glo viability, 144 h, stronger effect = lower value
[12] = galactose survival enhancers in mitochondrial complex I cybrids – cell-based, galactose medium, ATP luminescence, primary screen (AID 1645843;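 active means z-score of at least 1.8 in each of two replicates, scored against plate mean and spread of sample wells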;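 further: positive z means more ATP and so rescue of galactose-driven cybrid death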); details: complex I mutant cybrid cells, 72 h, stronger effect = higher value
[13] = growth inhibition, single agent or in combination, cell-based, chromothripsis tumors, cisplatin or BGB combos (AID 1671449; in the data active means inhibition above about 80%;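 further: cells exposed for 96 hours; 0% = vehicle DMSO and 100% = killing by high DMSO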); details: LFS_MB_P medulloblastoma cells
[14] = growth inhibition, single agent and combos, cell-based, chromothripsis tumors, cisplatin or BGB combos (AID 1671450; in the data active means inhibition above about 80%;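 further: cells exposed to compound for four days; 0% = vehicle DMSO and 100% = cell killing by high DMSO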); details: HDN33 neuroblastoma cells, stronger effect = higher value

O=c1cc(-c2cccc3c2Sc2ccccc2S3)oc(N2CCOCC2)c1
parasite load remaining [1]: 39.8% (inactive)
viability [1]: 161%
remaining activity [2]: 94.8% (inactive)
outcome [3]: inactive
outcome [4]: inactive
outcome [5]: inactive
outcome [6]: inactive
outcome [7]: inactive
fold change ([8]; stronger effect = lower value, cell number ratio, induced over uninduced): 0.936 (inactive) and 1.01 (inactive)
fold change ([8]; measured here: relative caspase fold change +Dox/-Dox): 1.11 and 2.27
cell count ([8]; measured here: total cells with miR-34 induction, stronger effect = lower value): 5990 and 5760
cell count ([8]; measured here: total cells without miR-34 induction): 6400 and 5730
SSMD [9]: 2.97
cell count [9]: 6680
plate-normalised HSF1 focus index [9]: 1.15 (inactive)
z-score ([10]; MELAS cybrid survival, CellTiter-Glo 48 h, stronger effect = higher value): -0.376 (inactive)
z-score ([10]; Rieske KO mouse fibroblast survival, CellTiter-Glo 72 h): 1.02
viability ([11]; at 0.000305 µM, OCI-C5x cells, with rucaparib 10 µM, 100% = cells with rucaparib alone): 113% (inactive)
viability ([11]; at 0.000305 µM, OCI-C5x cells, without rucaparib): 119% (inactive)
viability ([11]; at 0.000305 µM, OCI-P5x cells, with rucaparib 20 µM, 100% = cells with rucaparib alone): 105% (inactive)
viability ([11]; at 0.000305 µM, OCI-P5x cells, without rucaparib): 109% (inactive)
viability ([11]; at 0.00122 µM, OCI-C5x cells, with rucaparib 10 µM, 100% = cells with rucaparib alone): 122% (inactive)
viability ([11]; at 0.00122 µM, OCI-C5x cells, without rucaparib): 121% (inactive)
viability ([11]; at 0.00122 µM, OCI-P5x cells, with rucaparib 20 µM, 100% = cells with rucaparib alone): 104% (inactive)
viability ([11]; at 0.00122 µM, OCI-P5x cells, without rucaparib): 106% (inactive)
viability ([11]; at 0.00488 µM, OCI-C5x cells, with rucaparib 10 µM, 100% = cells with rucaparib alone): 118% (inactive)
viability ([11]; at 0.00488 µM, OCI-C5x cells, without rucaparib): 119% (inactive)
viability ([11]; at 0.00488 µM, OCI-P5x cells, with rucaparib 20 µM, 100% = cells with rucaparib alone): 100% (inactive)
viability ([11]; at 0.00488 µM, OCI-P5x cells, without rucaparib): 103% (inactive)
viability ([11]; at 0.0195 µM, OCI-C5x cells, with rucaparib 10 µM, 100% = cells with rucaparib alone): 117% (inactive)
viability ([11]; at 0.0195 µM, OCI-C5x cells, without rucaparib): 132% (inactive)
viability ([11]; at 0.0195 µM, OCI-P5x cells, with rucaparib 20 µM, 100% = cells with rucaparib alone): 98% (active)
viability ([11]; at 0.0195 µM, OCI-P5x cells, without rucaparib): 64.5% (active)
viability ([11]; at 0.0781 µM, OCI-C5x cells, with rucaparib 10 µM, 100% = cells with rucaparib alone): 116% (inactive)
viability ([11]; at 0.0781 µM, OCI-C5x cells, without rucaparib): 119% (inactive)
viability ([11]; at 0.0781 µM, OCI-P5x cells, with rucaparib 20 µM, 100% = cells with rucaparib alone): 106% (inactive)
viability ([11]; at 0.0781 µM, OCI-P5x cells, without rucaparib): 103% (inactive)
viability ([11]; at 0.313 µM, OCI-C5x cells, with rucaparib 10 µM, 100% = cells with rucaparib alone): 108% (inactive)
viability ([11]; at 0.313 µM, OCI-C5x cells, without rucaparib): 126% (inactive)
viability ([11]; at 0.313 µM, OCI-P5x cells, with rucaparib 20 µM, 100% = cells with rucaparib alone): 91.8% (active)
viability ([11]; at 0.313 µM, OCI-P5x cells, without rucaparib): 105% (inactive)
viability ([11]; at 1.25 µM, OCI-C5x cells, with rucaparib 10 µM, 100% = cells with rucaparib alone): 111% (inactive)
viability ([11]; at 1.25 µM, OCI-C5x cells, without rucaparib): 127% (inactive)
viability ([11]; at 1.25 µM, OCI-P5x cells, with rucaparib 20 µM, 100% = cells with rucaparib alone): 108% (inactive)
viability ([11]; at 1.25 µM, OCI-P5x cells, without rucaparib): 107% (inactive)
viability ([11]; at 5 µM, OCI-C5x cells, with rucaparib 10 µM, 100% = cells with rucaparib alone): 88.8% (active)
viability ([11]; at 5 µM, OCI-C5x cells, without rucaparib): 131% (inactive)
viability ([11]; at 5 µM, OCI-P5x cells, with rucaparib 20 µM, 100% = cells with rucaparib alone): 66.3% (active)
viability ([11]; at 5 µM, OCI-P5x cells, without rucaparib): 27.9% (active)
z-score [12]: -0.18 (inactive)
inhibition ([13]; at 0.5 µM, stronger effect = higher value): 81.3% (active)
inhibition ([13]; measured here: combination with BGB IC20, at 0.005 µM): -22.8%
inhibition ([13]; measured here: combination with BGB IC40, at 0.005 µM): -15.3%
inhibition ([13]; measured here: combination with BGB IC40, at 0.05 µM): -27.2%
inhibition ([13]; measured here: combination with cisplatin, at 0.5 µM, stronger effect = higher value): 108%
inhibition ([13]; measured here: combination with cisplatin, at 5 µM, stronger effect = higher value): -58.3%
inhibition ([14]; BGB combo, at 5 µM): -23.9%
inhibition ([14]; at 0.5 µM): -20.7% (inactive)
inhibition ([14]; cisplatin combo, at 5 µM): -6.5%

From PubChem BioAssay
